High-throughput results from PubChem.
Insulin prom inh = TRM-6 insulin promoter activity inhibition; TRM-6 cells (human fetal islet line), insulin promoter-eGFP reporter, imaging; reporter expression induced with tamoxifen; inhibition, % at 2 µM; hit rate 0.9% among 130,000; AID 1273;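 active = inhibition above the mean plus 3 SD, with well images judged a real hit on visual review, cut at about 60% in these data, passing the limit was not always enough; inconclusive = inhibition over the cutoff but images rejected on review; inactive = inhibition not above the cutoff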
HSV augment = increases HSV replication in cells; HSV replication augmentation in cells, fold increase; maximum fold increase; hit rate 0.005% among 220,000; AID 1956; in the data active = maximum fold increase above about 1.5; inconclusive = no clear call, values can overlap the other calls; tested in PC3 cells
Efa HMGR inh = E. faecalis class II HMG-CoA reductase inhibition; purified E. faecalis HMGR, NADPH absorbance 340 nm kinetic; hit rate 0.41% among 190,000; inhibition, % at 10 µM;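 active = inhibition above a set limit, the median over all tested compounds plus 3 SD, cut at about 9.5% in these data; inconclusive = no clear call, values can overlap the other calls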;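 also: enzyme runs in reverse so mevalonate oxidation gives rising NADPH absorbance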
Ins promoter up = MIN6 insulin promoter up-regulation. hit rate 0.3% among 190,000. AID 1625. MIN6 insulin promoter-GFP reporter, high-content imaging; stronger effect = higher value. z-score at 5 µM;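 active = z-score above 3 at 5 µM with at least 500 cells counted in the well; inconclusive = wells under 500 cells, flagged as cytotoxic or low count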
Numbers stand for hits; - = inactive; ? = inconclusive; . = no result given. Shown are actives, neighbours in structure and some others; about 1.1% of the full set was active somewhere.

SMILES	Insulin prom inh	HSV augment	Efa HMGR inh	Ins promoter up
CCCNC(=O)CSc1nc2ccc(OCC)cc2s1	-	-	-	-
c1ccc(OCCOCCSc2ncccn2)cc1	81	-	-	-
COc1ccccc1-n1c(SCC(=O)Nc2ccc(Br)cc2)nc(O)cc1=O	.	-	.	-
CC1CCN(c2cc(C#N)c(C#N)cc2[N+](=O)[O-])CC1	-	-	-	-
CC(=O)c1ccc(N2CCN(C(=S)NCCCN(C)C)CC2)cc1	.	-	-	-
COC(=O)c1ccc(NC(=O)COc2ccc([N+](=O)[O-])cc2)cc1	.	-	.	-
O=C(C1CC1)N1CCCC(c2ccc(Cl)cc2)=N1	-	.	10	-
O=C(CSc1nc(-c2ccccc2)nc2c1Cc1ccccc1O2)Nc1ccc(C(=O)O)cc1	.	-	15	-
COc1ccc(NC2c3ccccc3C(=O)N2c2ccccn2)cc1 (centres undefined)	.	-	.	-
COc1ccc(C(=O)Nc2ccc3c4c(cccc24)CC3)cc1	100	-	-	-
CC(C)(C)c1nnc(NC(=O)CN2C(=O)C3C4C=CC(C4)C3C2=O)s1 (centres undefined)	75	-	-	-
O=C(O)c1ccccc1CSc1nc2ccccc2n1Cc1ccccc1C(=O)O	.	-	11	-
Cc1onc(-c2ccccc2Cl)c1C(=O)Nc1cccc(-c2nc3ncccn3c2C)c1	82	.	-	-
O=C(COC(=O)c1ccccc1)NCC1CCCO1 (centres undefined)	-	-	-	.
O=C(Nc1ccc(-c2cn3c(n2)SCC3)cc1)c1ccc2c(c1)OCO2	-	-	13	-
Cc1cc(NC(=O)/C(C#N)=C/c2ccc(-c3ccc(SC(F)F)cc3)o2)n(-c2ccccc2)n1	-	.	-	3.4
CCOCCCNc1nc2ccccc2[nH]1	-	-	-	.
CC(C)(C)OC(=O)CC[C@@H](C(=O)N1CCN(C(=O)OC(C)(C)C)CC1)n1cc(C(Cc2ccc(O)cc2)NC(=O)OC(C)(C)C)nn1 (some centres undefined)	.	.	-	-
Cc1c(Br)c([N+](=O)[O-])nn1CC(=O)NCC1CCCO1 (centres undefined)	.	-	-	-
O=C(O)/C=C/C(=O)NCc1csc2ccccc12	.	-	.	-
COc1ccccc1N(C)S(=O)(=O)c1ccc(C(=O)OCC(=O)N(C(C)C)C(C)C)cc1	.	-	-	-
CN(C)CCCNC1=CC(=O)CC(c2ccccc2)C1 (centres undefined)	83.3	-	-	-
CN(CC(=O)NCc1ccncc1)S(=O)(=O)c1ccc2ccccc2c1	-	-	-	-
COc1ccc(NC(=O)c2nc3nc(C)cc(C(F)F)n3n2)cc1OC	71	-	-	-
Cc1cccc(N2CN(Cc3ccco3)CNC2=S)c1C	-	-	-	-
SMILES	Insulin prom inh	HSV augment	Efa HMGR inh	Ins promoter up
CCC(C)NC(=O)CSc1nc2n[nH]c(C)c2c(=N)n1-c1ccc(OC)cc1 (centres undefined)	.	-	-	-
COc1ccc2cc(C(c3nnnn3C3CCCC3)N3CCCCCC3)c3nnnn3c2c1 (centres undefined)	-	-	11.3	-
CCOc1ccc(C(=O)NC2=NCCS2)cc1	83	-	-	-
Cn1c(CN2CCCCC2)nc2cc(NC(=O)c3ccc(Cl)cc3)ccc21	-	-	-	.
CSC1=NSC2=NC(=O)/C(=C\c3cccs3)C(=N)N12	79	-	-	-
CCN(C=NC1=NN(c2cccc(C(F)(F)F)c2)CC1)CC	62.5	-	-	-
COc1ccc(N(CC(=O)Nc2nccs2)S(=O)(=O)c2c(C)[nH]c(=O)[nH]c2=O)cc1	79	-	-	-
CC(=O)Nc1ccc(C(=O)CSc2cc(C)c3cccc(C)c3n2)cc1	-	-	-	-
CC(NC(=O)c1ccccc1)c1ccc(Br)cc1 (centres undefined)	87.5	-	-	-
COCCn1c(N)c(C(=S)NC(=O)c2cccs2)c(=O)[nH]c1=O	.	-	.	.
COc1cccc(NC(=O)CSCC(=O)Nc2ccccc2)c1	-	-	-	.
COCCn1c(SCC(=O)Nc2sc(C)c(C)c2C#N)nnc1-c1ccc(OC)cc1	-	-	-	-
CCCn1c(N)c(CC)c(=O)[nH]c1=O	.	-	-	-
O=C(NC1(C(F)(F)F)NC(=O)N(c2ccccc2F)C1=O)c1ccncc1 (centres undefined)	-	-	-	-
Cc1cc(C)cc(C(=O)N2CCN(c3ccccn3)CC2)c1	.	-	-	-
COc1ccc(-c2ccc(SCC(=O)c3ccccc3)nn2)cc1OC	.	-	11	-
CC(C)c1nnc(SCC(=O)NCc2ccco2)n1C	-	-	-	-
C=CCn1c(-c2cccc(Cl)c2)n[nH]c1=S	.	-	-	-
COc1cc(C)nc(Oc2ccc(OCCOc3ccccc3)nn2)n1	.	-	19	.
CCCCNc1nc2ccccc2[nH]1	100	-	-	-
